In PubChem BioAssay AID1942 (Johns Hopkins Ion Channel Center, 2009) one finds activity change, less the hit threshold data, which are given here for 28 compounds.

Molecules are shown by their SMILES. Hit rate of the full screen: of about 2,400 compounds, about 580 (24%) were called active. A selection follows. Unmarked numbers belong to inactive results.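 Rule for the calls: active = activity change at or above the mean plus 3 SD of buffer wells without dofetilide, per plate; inactive = the rest.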

For this assay, the target named is Potassium voltage-gated channel subfamily KQT member 2 (Rattus norvegicus) (UniProt O88943). Briefly: rat KCNQ2 channel activation by compounds alone, confirmation, counter-screen for hERG block protector project, cell-based, CHO, FluxOR thallium flux (AID 1942).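 Note: normalized value minus buffer-control mean plus three SD of buffer wells.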 The note with it: CHO-KCNQ2 cells, FluxOR thallium flux fluorescence; at 10 µM; hits give high values.
Sequence of Potassium voltage-gated channel subfamily KQT member 2 (Rattus norvegicus) (O88943 whole entry, looked up): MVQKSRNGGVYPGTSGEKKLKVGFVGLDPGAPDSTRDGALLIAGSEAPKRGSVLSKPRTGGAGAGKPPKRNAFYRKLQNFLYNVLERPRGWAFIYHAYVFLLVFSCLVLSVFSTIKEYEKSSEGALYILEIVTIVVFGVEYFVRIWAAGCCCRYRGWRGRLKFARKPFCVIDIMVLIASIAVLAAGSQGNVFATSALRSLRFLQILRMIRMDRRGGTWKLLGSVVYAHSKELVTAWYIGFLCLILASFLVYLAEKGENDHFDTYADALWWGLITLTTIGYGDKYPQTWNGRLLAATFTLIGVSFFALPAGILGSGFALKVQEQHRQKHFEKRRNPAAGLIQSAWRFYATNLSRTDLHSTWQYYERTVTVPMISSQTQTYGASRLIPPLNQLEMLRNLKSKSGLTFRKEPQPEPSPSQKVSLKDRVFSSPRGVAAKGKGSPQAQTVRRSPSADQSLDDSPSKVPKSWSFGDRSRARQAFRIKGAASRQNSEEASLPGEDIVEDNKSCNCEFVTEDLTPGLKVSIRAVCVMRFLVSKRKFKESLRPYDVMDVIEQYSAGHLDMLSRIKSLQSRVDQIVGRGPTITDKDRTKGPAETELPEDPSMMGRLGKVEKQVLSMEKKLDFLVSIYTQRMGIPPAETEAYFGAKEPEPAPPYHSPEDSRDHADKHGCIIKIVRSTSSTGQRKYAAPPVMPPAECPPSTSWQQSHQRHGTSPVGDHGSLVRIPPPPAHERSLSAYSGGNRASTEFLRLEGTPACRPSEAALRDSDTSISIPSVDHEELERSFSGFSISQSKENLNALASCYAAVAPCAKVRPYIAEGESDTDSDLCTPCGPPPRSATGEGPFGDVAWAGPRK
As to `Cc1ccc(NC(=O)CCC(=O)OCC(F)(F)C(F)F)cc1`, the activity change, less the hit threshold is -23%. For `CCOC(=O)c1c(C)oc2cc(Br)c(OC)cc12` the value was -14.7%; for `CCC(C)c1ccccc1NC(=S)NC(=O)c1ccco1` (stereo not drawn), 60.2% (active). For `Cc1cccc(NC(=S)NNC(=O)c2csc3c2CCC(C)C3)c1` (stereo not drawn) the value was -8.1%; for `CCN1CCN(CCNC(=O)CCCn2nc(C)c3c(C)n(-c4ccc(C)cc4)nc3c2=O)CC1`, -21%; for `Cc1ccccc1C(=O)NNC(=O)C(=O)Nc1cccc(Cl)c1C`, 17.7% (active). In the case of `Cc1cc(NC(=O)CSc2nnc(Nc3ccccc3)s2)no1`, the activity change, less the hit threshold is -25.4%. `Cc1nc(NC(=S)NC(=O)COc2ccc(Cl)cc2)ccc1Br`: the activity change, less the hit threshold is -19.1%.

Consider `Cc1csc(NC(=O)C2C3C=CC(C3)C2C(=O)O)n1` (stereo not drawn), for which the activity change, less the hit threshold was -13.2%. In the case of `CCOC(=O)C1=C(Cc2ccc(C)cc2)C(=O)c2ccccc2C1=O`, the activity change, less the hit threshold is -0.5%. In the case of `COCCCN1C(=O)C(=O)/C(=C(/O)c2ccc(S(=O)(=O)N3CCOCC3)cc2)C1c1ccc(F)cc1` (stereo not drawn), the activity change, less the hit threshold was -9.9%. As to `O=C(CC1NC(=O)NC1=O)Nc1ccccc1` (stereo not drawn), the activity change, less the hit threshold was -21.4%. Regarding `Cc1cccc(C(=O)NC(=S)NNC(=O)COc2c(C)cccc2C)c1`, the activity change, less the hit threshold was -27.8%.

Take `COc1cc2c(cc1OC)CN(C(=O)c1ccc3nc[nH]c3c1)CC2`: the activity change, less the hit threshold was -2.1%. `CC(=O)N1c2ccc(N=Cc3cc(Br)cc(Br)c3O)cc2CC1C` (stereo not drawn): the activity change, less the hit threshold was 0.4% (active). For the compound `CCCN(CCC)C(=S)NC(=O)c1ccc(-c2ccccc2)cc1`, the activity change, less the hit threshold is 91.4% (active). For `O=C(NC(=S)N(Cc1ccccc1)Cc1ccccc1)c1ccccc1F` the value was 38.8% (active); for `COC(=O)c1sc(NC(=S)NC(=O)c2ccccc2C)nc1C`, 26.5% (active). As for `Cc1nonc1OCCNc1ccc([N+](=O)[O-])cc1`, the activity change, less the hit threshold is -8.5%.

As for `CCOC(=O)c1c(SCC(=O)Nc2nc(C)cs2)nc(=O)[nH]c1C`, the activity change, less the hit threshold is -17.9%.

`O=C(COc1nsnc1N1CCOCC1)Nc1ccc(Cl)cc1`: the activity change, less the hit threshold is -17.5%. For `CCOC(=O)c1c(NS(=O)(=O)c2ccc(Br)cc2)sc2c1CCC2` the value was 5.6% (active). `Cc1nc2ccc(C(=O)O)cc2[nH]1`: the activity change, less the hit threshold is -10.4%. With `CCCN1Cc2cccc(C(=O)NCc3cccs3)c2C1=O`, the activity change, less the hit threshold was -23.8%.

For `Cc1c(-c2ccn[nH]2)cc(NC(=O)c2ccc(Cl)cc2)c(=O)n1N`, the activity change, less the hit threshold is -24.4%. To `O=C(O)CCCCn1c(SCc2ccccc2Cl)nc2ccsc2c1=O` belongs -5.9%. To `O=C1NC(=S)S/C1=C\c1ccc2ccccc2c1` belongs 53.3% (active); to `CC(C)C(O)(C#CCN1CCCC1)c1ccccc1` (stereo not drawn), -11.8%.
